This is a sample that favours compounds with a hit; in the whole collection about 1.5% have one here.
MenB inh: inhibitors of Mycobacterium tuberculosis MenB enzyme | P9WNP5 | MenB enzyme assay, absorbance read-out | inhibition, % (no concentration beside the values) | 100,000 tested, 0.43% active | AID 540299; in the data active = inhibition above about 21%, passing the limit was not always enough
AID504770: E. coli YBA685 growth inhibition, screen for V. cholerae RctB inhibitors; E. coli YBA685 rctB-dependent plasmid, OD600 growth, 3 h; stronger effect = lower value; z-score (test concentration not listed); 130,000 tested, 0.27% active; AID 504770; in the data active = z-score below about -2, passing the limit was not always enough
Mtb MbtI inh: inhibitors of Mycobacterium tuberculosis siderophore enzyme MbtI; purified MbtI enzyme, fluorescence intensity read-out; inhibition, % (concentration not given with the values); 100,000 tested, 0.89% active; in the data active = inhibition mostly above about 56%, no sharp cut-off; inactive = mostly below about 77%
Target sequence (P9WFX0 whole entry, looked up): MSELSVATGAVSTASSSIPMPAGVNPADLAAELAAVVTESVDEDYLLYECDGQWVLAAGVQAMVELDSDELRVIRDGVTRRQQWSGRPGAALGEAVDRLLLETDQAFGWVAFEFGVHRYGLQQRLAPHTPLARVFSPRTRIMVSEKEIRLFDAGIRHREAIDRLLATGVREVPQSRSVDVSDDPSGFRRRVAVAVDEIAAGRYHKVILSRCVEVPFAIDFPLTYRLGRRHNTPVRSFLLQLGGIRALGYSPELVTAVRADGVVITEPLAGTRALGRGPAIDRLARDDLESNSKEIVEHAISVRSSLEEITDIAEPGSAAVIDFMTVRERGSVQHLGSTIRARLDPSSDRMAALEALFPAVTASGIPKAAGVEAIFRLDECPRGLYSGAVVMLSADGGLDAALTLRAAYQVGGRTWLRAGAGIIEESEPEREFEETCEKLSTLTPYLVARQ
Polio RdRp inh: poliovirus RNA polymerase inhibition | P03300 | poliovirus polymerase elongation, fluorescence polarization; stronger effect = lower value | % elongation, % (compound at 16.7 µg/mL) | 150,000 tested, 0.66% active | AID 588519; in the data active = % elongation below about 90%
Active calls of the source: *; x = no result shown; + = active, no number.

SMILES | MenB inh | AID504770 | Mtb MbtI inh | Polio RdRp inh
O=C(Cn1nnc(-c2ccncc2)n1)N(C1CCCCC1)C1CCCCC1 | + | -1 | 0 | 104
O=C1CCCC(=O)C1C(c1ccc(-c2cc(C(F)(F)F)ccc2Cl)o1)C1C(=O)CCCC1=O | -20 | -0.85 | 99* | 102
CCN(CC)S(=O)(=O)c1ccc2c(c1)nc(CC(=O)O)n2C | -21 | 0.5 | 94* | 81*
O=c1[nH]c(=O)n(S(=O)(=O)c2ccc(F)cc2)cc1F | -70 | 0.2 | -34 | 94
O=c1[nH]c2cc(Br)cnc2[nH]1 | -19 | 1.1 | 1 | 66*
CC1CCN(CCCNC(=O)c2cn(C)c3ccc(S(=O)(=O)N(C)C4CCCCC4)cc3c2=O)CC1 | x | x | x | 108
COc1ccc2c(c1)cc1n2CCN=C1N | -5 | -1.3 | x | 89*
CCOC(=O)CCN1C(=O)c2ccccc2C1=O | 1 | 1.3 | -1 | 107
COCCCNC(=O)CCC(=O)NNc1nc2ccccc2c2nc(C)nn12 | x | x | x | 24*
S=c1nc(C2CC2)[nH]c2ccccc12 | 12 | 0 | 92* | 98
CCN1CCCC1CNC(=O)Nc1cn(CC(C)C)c(=O)c2ccccc12 (configuration not stated) | -10 | -0.3 | -28 | 100
CCOC(OCC)n1c(=S)n(C(OCC)OCC)c2ccccc21 | -17 | 0.75 | 94* | 83*
C1CCC(N2CCN(C3CCCC3)CC2)C1 | 32* | -0.3 | -7 | 99
COc1cc(/C=N/N=C(N)N)ccc1OC(=O)c1ccc(C)cc1 | 0 | -9.6* | 11 | 102
O=C(Oc1ccccc1-c1nnco1)c1ccc(C(F)(F)F)cc1 | -80 | -0.55 | -104 | 105
N#CCSc1nnc(NC2CCCCC2)s1 | -4 | -0.55 | 4 | 104
Nn1c(SCC(=O)NCc2ccc3c(c2)OCO3)nnc1C1CC1 | 14 | 0.9 | 81* | 104
NCc1ccc(Oc2ccc(F)cc2)cc1 | -18 | -0.65 | -2 | 110
CN(C)[C@@H]1C(=O)C(C(N)=O)=C(O)[C@@]2(O)C(=O)C3=C(O)c4c(O)cccc4[C@@](C)(O)[C@H]3[C@H](O)[C@@H]12 | -27 | -3.9* | -12 | 100
CCCCN(C)C(=O)CCC(=O)NNc1nc2ccccc2c2nc(C)nn12 | x | x | x | 81*
O=C(Nc1ccc(Cl)cc1Cl)c1c(O)c2c(n(Cc3ccco3)c1=O)CCCC2 | -3 | 0.15 | x | 103
Cc1ccc(/C=C/C2=Cc3c(sc(N)c3C#N)C(C)(C)C2)o1 | -42 | 0.4 | 89* | 104
CC1(C)CC(=O)C=C(NNc2ccccn2)C1 | -78 | -0.55 | 58* | 101
FC(F)(F)c1ccnc(NCCNC(=S)Nc2ccc3c(c2)OCCO3)n1 | -10 | -0.2 | 0 | 100
Cc1ccc(/C=C2/NC(=O)N(Cc3ccc(Br)cc3)C2=O)o1 | -26 | 2 | 63 | 102
SMILES | MenB inh | AID504770 | Mtb MbtI inh | Polio RdRp inh
CC(=O)Oc1c(O)ccc2c(C)cc(=O)oc12 | -6 | -0.6 | -1 | 102
COc1cc(NCCCC(C)N)c2ncccc2c1 (configuration not stated) | -9 | -0.1 | 5 | 35*
CC(C)c1ccc(C2C(C#N)=C(N)SC(N)=C2C#N)cc1 | -31 | 0.05 | x | 45
OCCSc1sc(=S)sc1SCCO | -47 | 0.1 | 40 | 98
Cc1cc(C(=O)Cn2c(C)nc3ccccc32)c(C)n1-c1c(C)n(C)n(-c2ccccc2)c1=O | -16 | -0.55 | -15 | 115
O=S(=O)(NC1CCc2ccccc21)c1ccc(S(=O)(=O)N2CCCC2)cc1 (configuration not stated) | 39* | 1.4 | -5 | 102
Cc1nn(CCC#N)c2c1P(=S)(N1CCCCC1)OC(c1ccccc1)=N2 (configuration not stated) | -57 | 0.55 | 51 | 90*
O=C(NC1CCS(=O)(=O)C1)Sc1ccccc1 (configuration not stated) | 15 | 1.2 | 52* | 104
O=C(Nc1ccccc1C(=O)O)c1cccs1 | 27 | -0.4 | 89* | 98
Fc1ccc(N2CCN(CCCNc3nc(-c4ccccc4F)no3)CC2)cc1 | -35 | 0.85 | -15 | 102
CCOC(=O)c1nn(-c2ccc(OC)cc2)c(=O)c2c(N)scc12 | -4 | 0.15 | 54* | 97
CC1=Cc2nc3ccccc3n2C2(C(F)(F)F)OC(c3cccs3)=NN12 (configuration not stated) | -32 | -0.1 | 72 | 105
COc1ccc(N=c2oc3ccc(OC)cc3cc2C(N)=O)cc1 | -5 | 0.5 | 1 | 100
Cc1ccc2oc(=O)c(/C=C(\O)CC(C)C)nc2c1 | 69* | 1.1 | -1 | 102
Cc1c(C(=O)/C(C#N)=C/N(C)C)sc2ccc(Cl)cc12 | x | -0.25 | x | x
NC(=O)C1CCN(c2nc(C3CC3)nc3c2nnn3Cc2ccccc2Cl)CC1 | 52* | 2.5 | 7 | 102
COC(=O)c1ccc2nc(NC(=O)CN3C(=O)CCC3=O)sc2c1 | -5 | -0.25 | x | 75*
COc1ccc(NC(=O)c2c(NC(=O)c3ccncc3)sc3c2CCC(C(C)(C)C)C3)cc1 (configuration not stated) | x | x | x | 102
COc1ccc(N2CCN(C(=O)c3ccc(=O)[nH]c3)CC2)cc1 | -23 | 1.5 | 19 | x
O=C(Cc1coc2cc(O)ccc12)OCc1ccccc1C(F)(F)F | -17 | -0.15 | -8 | 100
O=C(O)C1(c2ccccc2)CCC(Nc2ccccc2)C1 (configuration not stated) | -5 | -1 | x | 69*
CCOC(=O)C1CCCCN1Cc1ccc(Br)cc1 (configuration not stated) | -15 | -0.5 | -17 | 100
CC(C)(C)c1cc(C(F)(F)F)nc(SCCNC(=O)c2cnn3cccnc23)n1 | 34* | -0.05 | -15 | 101
Cc1nc(Cc2nnc(SCC(=O)NCC34CC5CC(CC(C5)C3)C4)o2)cs1 | -17 | -2.8* | 3 | 108
CCOC(=O)c1cc(-c2ccccn2)nc2c1c(=O)n(CC(=O)OC)c(=O)n2Cc1ccccc1 | -15 | -0.65 | 10 | 81*
SMILES | MenB inh | AID504770 | Mtb MbtI inh | Polio RdRp inh
CC(C)=NNc1nc(Cl)c(C#N)c(Cl)c1Cl | -3 | -0.6 | 61* | 101
NC(=O)CCS(=O)(=O)c1ccccc1 | -19 | -1.1 | -1 | 105
COc1ccc(CNCc2cccc(OC)c2)cc1 | 0 | -0.25 | 5 | 89*
c1ccc(SCc2cn3ccsc3n2)cc1 | x | 0.05 | -7 | 101
Cc1ccc(C)c(S(=O)(=O)Nc2cc(Cl)c3oc(=O)sc3c2)c1 | -56 | -0.95 | 62* | 90
N#CCOC(=O)c1ccc(-c2cc(=O)c3ccccc3o2)cc1 | x | -0.2 | x | x
CCN(C(=O)CSc1nc(C)cc(COC)c1C#N)c1ccccc1 | -29 | -0.95 | -8 | 101
COCC(=O)Nc1cccc(NC(C)=O)c1 | -7 | -1.1 | -52 | 101
O=C(Cc1ccc(-n2c(=O)c3sccc3n(Cc3ccccc3F)c2=O)cc1)NCc1ccco1 | x | -0.25 | x | x
Cc1cc(=O)oc2c(/C=N/c3ccccn3)c(O)ccc12 | -23 | 0.1 | 32 | 88*
